From PubChem BioAssay (EPA / NIEHS)
“And” between values parts separate entries of the source, which are not always exact repeats. Equal entries are not always repeated. Results filed as inconclusive are left out. The source made the active and inactive calls. Rule for the calls, unless noted: active = hit-call score of the fitted dose curve at least 0.9, where 1 is the maximum; inactive = score below 0.9.

Tests used:
[1] = read-out: Interleukin-8 (IL8), CXCL8 (gene 3576); assay: BSK_BE3C_IL8: BioMAP Diversity Plus: BE3C Assay for Interleukin-8 (IL8) Biomarker Activity (AID 2284280); details: primary human bronchial epithelial cells
In short: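 Primary human bronchial epithelial cells (BE3C system) exposed 24 h; IL-8 measured by ELISA and fitted in positive direction versus DMSO. Overt cytotoxicity assessed by SRB total-protein staining in parallel cultures.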

[2] = read-out: Epidermal growth factor receptor (EGFR), EGFR (gene 1956); assay: BSK_BE3C_EGFR: BioMAP Diversity Plus: BE3C Assay for Epidermal growth factor receptor (EGFR) Biomarker Activity (AID 2284281); details: primary human bronchial epithelial cells
In short: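 Human primary bronchial epithelial cells (BE3C system) dosed with chemicals; EGFR measured by ELISA at 24 h, fitted in the positive direction relative to DMSO. Cytotoxicity tracked in parallel cultures by SRB total-protein staining.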

KRT18 (gene 3875) = assay: BSK_BE3C_Keratin818: BioMAP Diversity Plus: BE3C Assay for Keratin 818 Biomarker Activity (AID 2284282); details: primary human bronchial epithelial cells
In short: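 Chemicals are added to human lung bronchial epithelial primary cells (BE3C system) and incubated 24 h. Keratin 8/18 is then measured by ELISA, with parallel SRB total-protein staining gauging overt cytotoxicity.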

[3] = read-out: Matrix Metallopeptidase 9 (MMP9), MMP9 (gene 4318); assay: BSK_BE3C_MMP9: BioMAP Diversity Plus: BE3C Assay for Matrix Metallopeptidase 9 (MMP9) Biomarker Activity (AID 2284283); details: primary human bronchial epithelial cells
In short: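 Human primary bronchial epithelial cells exposed 24 h to compound. MMP9 quantified by ELISA. SRB total-protein staining of parallel cultures assesses cytotoxicity. Positive-direction fit relative to DMSO.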

[4] = read-out: Plasminogen activator inhibitor-1 (PAI1), SERPINE1 (gene 5054); assay: BSK_CASM3C_PAI1: BioMAP Diversity Plus: CASM3C Assay for Plasminogen activator inhibitor-1 (PAI1) Biomarker Activity (AID 2284284); details: primary human coronary artery smooth muscle cells;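 note: PAI-1 protein level measured by ELISA 24 h after dosing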
[5] = read-out: Monocyte Chemoattractant Protein-1 (MCP1), CCL2 (gene 6347); assay: BSK_hDFCGF_MCP1: BioMAP Diversity Plus: hDFCGF Assay for Monocyte Chemoattractant Protein-1 (MCP1) Biomarker Activity (AID 2284285); details: primary human foreskin fibroblasts
In short: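 Human foreskin fibroblasts (hDFCGF system) were exposed to compound and secreted MCP-1 was measured by ELISA after 24 hours. Activity was fitted relative to DMSO. Cytotoxicity was checked by SRB total-protein staining in parallel cultures.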

[6] = read-out: Intercellular Adhesion Molecule 1 (ICAM1), ICAM1 (gene 3383); assay: BSK_hDFCGF_ICAM1: BioMAP Diversity Plus: hDFCGF Assay for Intercellular Adhesion Molecule 1 (ICAM1) Biomarker Activity (AID 2284287); details: primary human foreskin fibroblasts
In short: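 Primary human foreskin fibroblasts (hDFCGF system) dosed with chemical; ICAM-1 quantified by ELISA at 24 h relative to DMSO. Parallel SRB total-protein staining to assess overt cytotoxicity.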

CD40, CD40 (gene 958) = assay: BSK_IMphg_CD40: BioMAP Diversity Plus: IMphg Assay for CD40 Biomarker Activity (AID 2284288); details: primary human endothelial cells with macrophages
In short: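 Venular endothelial cells co-cultured with macrophages (human primary), CD40 measured by ELISA 24 h after dosing. Positive-direction fit vs DMSO baseline; cytotoxicity tracked by SRB total-protein staining in parallel cultures.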

[7] = read-out: TIMP metallopeptidase inhibitor 2 (TIMP2), TIMP2 (gene 7077); assay: BSK_hDFCGF_TIMP2: BioMAP Diversity Plus: hDFCGF Assay for TIMP metallopeptidase inhibitor 2 (TIMP2) Biomarker Activity (AID 2284289); details: primary human foreskin fibroblasts
In short: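 Primary human foreskin fibroblasts in the hDFCGF system, dosed for 24 h; TIMP-2 level measured by ELISA, fitted in the positive direction against DMSO; cytotoxicity checked in parallel by sulforhodamine B total protein staining.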

[8] = read-out: Interleukin-1 alpha (IL1a), IL1A (gene 3552); assay: BSK_IMphg_IL1a: BioMAP Diversity Plus: IMphg Assay for Interleukin-1 alpha (IL1a) Biomarker Activity (AID 2284290); details: primary human endothelial cells with macrophages
In short: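 Human venular endothelial cells co-cultured with macrophages, IMphg system. IL-1α is measured by ELISA 24 h after dosing and fitted in the positive direction against DMSO. Cytotoxicity is assessed by SRB staining of parallel cultures.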

[9] = read-out: E-selectin (Homo sapiens) (UniProt P16581); assay: BSK_IMphg_ESelectin: BioMAP Diversity Plus: IMphg Assay for Eselectin Biomarker Activity (AID 2284291); details: primary human endothelial cells with macrophages
In short: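 Human venular endothelial cell–macrophage co-culture, E-selectin measured by ELISA 24 h after chemical dosing. Signal fitted in the positive direction against DMSO as negative control and baseline.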

[10] = read-out: Macrophage colony-stimulating factor (MCSF), CSF1 (gene 1435); assay: BSK_IMphg_MCSF: BioMAP Diversity Plus: IMphg Assay for Macrophage colony-stimulating factor (MCSF) Biomarker Activity (AID 2284293); details: primary human endothelial cells with macrophages
In short: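 Co-culture of human venular endothelial cells and macrophages, 24 hours of chemical exposure. M-CSF quantified by ELISA, with parallel SRB total-protein staining for cytotoxicity; activity fitted relative to DMSO.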

[11] = read-out: Interleukin-10 (IL10), IL10 (gene 3586); assay: BSK_IMphg_IL10: BioMAP Diversity Plus: IMphg Assay for Interleukin-10 (IL10) Biomarker Activity (AID 2284294); details: primary human endothelial cells with macrophages
In short: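 Human venular endothelial cells cocultured with macrophages, dosed 24 h; IL-10 measured by ELISA, activity relative to DMSO. Cytotoxicity assessed in parallel cultures by sulforhodamine B total-protein staining.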

[12] = BSK_IMphg_SRB.Mphg: Macrophage Viability Assessment in the BioMAP Diversity Plus: IMphg Assay (AID 2284295); details: primary human endothelial cells with macrophages
In short: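 Venular endothelial cells co-cultured with macrophages, read 24 h after dosing. Total protein measured by 0.1% SRB staining after 10% TCA fixation, absorbance at 560 nm. Fitted in positive direction against DMSO baseline.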

[13] = read-out: Thrombomodulin, THBD (gene 7056); assay: BSK_LPS_Thrombomodulin: BioMAP Diversity Plus: LPS Assay for Thrombomodulin Biomarker Activity (AID 2284296); details: primary human HUVEC with PBMC
In short: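 Human umbilical vein endothelial cells co-cultured with PBMC and stimulated with LPS; cell-surface thrombomodulin measured by ELISA 24 hours after compound. Gain or loss versus DMSO; cytotoxicity checked by SRB staining in parallel cultures.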

[14] = CCTE_Mundy_HCI_iCellGluta_NOG_NeuriteLength: CCTE's Neurite Outgrowth Assay in iCellGluta cells for Neurite Length, Mundy Lab (AID 2284318; active = hit-call score of the fitted dose curve at least 0.9, where 1 is the maximum)
In short: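 Automated high-content imaging of betaIII-tubulin (Alexa Fluor-488) and Hoechst-stained cells gave neurite length, normalized to the DMSO baseline.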

IYD (gene 389434) = assay: CCTE_GLTED_hIYD: CCTE's human Iodotyrosine Deiodinase (xIYD) Inhibition Assay, Great Lakes Toxicology and Ecology Division (GLTED) Lab (AID 2284317; active = hit-call score of the fitted dose curve at least 0.9, where 1 is the maximum;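 note: cell-free human IYD enzyme made in baculovirus insect cells; iodide freed from monoiodotyrosine measured by cerium arsenite color change at 420 nm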)
In short: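 Absorbance change at 420 nm from the iodide-catalysed cerium-arsenic reaction reports free iodide released by human IYD from monoiodotyrosine. Enzyme, substrate and chemical are incubated 3 h; loss of signal is fitted relative to DMSO baseline.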

Sequence of E-selectin (Homo sapiens) (P16581 whole entry, looked up): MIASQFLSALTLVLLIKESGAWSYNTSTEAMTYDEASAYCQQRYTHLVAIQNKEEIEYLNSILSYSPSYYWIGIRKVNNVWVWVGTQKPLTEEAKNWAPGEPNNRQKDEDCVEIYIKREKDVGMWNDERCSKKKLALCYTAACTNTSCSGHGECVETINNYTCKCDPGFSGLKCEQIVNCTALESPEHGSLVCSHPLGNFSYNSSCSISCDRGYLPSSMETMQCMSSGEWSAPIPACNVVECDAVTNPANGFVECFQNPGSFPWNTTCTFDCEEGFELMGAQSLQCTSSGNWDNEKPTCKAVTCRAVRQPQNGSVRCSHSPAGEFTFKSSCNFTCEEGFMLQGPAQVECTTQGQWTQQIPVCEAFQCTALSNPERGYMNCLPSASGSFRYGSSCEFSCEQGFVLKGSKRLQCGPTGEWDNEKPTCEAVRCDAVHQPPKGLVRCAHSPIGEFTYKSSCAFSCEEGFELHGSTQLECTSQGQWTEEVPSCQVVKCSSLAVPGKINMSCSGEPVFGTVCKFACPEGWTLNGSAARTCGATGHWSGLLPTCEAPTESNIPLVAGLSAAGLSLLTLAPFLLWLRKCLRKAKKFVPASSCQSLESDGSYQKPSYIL

| SMILES | outcome [1] | outcome [2] | outcome (KRT18 (gene 3875)) | outcome [3] | outcome [4] | outcome [5] | outcome [6] | outcome (CD40, CD40 (gene 958)) | outcome [7] | outcome [8] | outcome [9] | outcome [10] | outcome [11] | outcome [12] | outcome [13] | AC50 [11] | outcome [14] | AC50 (IYD (gene 389434)) |
| --- | --- | --- | --- | --- | --- | --- | --- | --- | --- | --- | --- | --- | --- | --- | --- | --- | --- | --- |
| OCC(O)CC(F)(F)C(F)(F)C(F)(F)C(F)(F)F (stereo not drawn) | inactive | inactive | inactive | inactive | inactive | inactive | inactive | inactive | inactive | inactive | inactive | inactive | inactive | inactive | inactive | – | – | – |
| OCC(F)(F)C(F)(F)C(F)(F)C(F)(F)C(F)(F)C(F)(F)CO | inactive | inactive | inactive | inactive | inactive | inactive | inactive | inactive | inactive | inactive | inactive | inactive | – | inactive | inactive | 3.34 µM (active) and 5.58 µM (active) | – | – |
| OC(O)C(F)(F)C(F)(F)F | inactive | inactive | inactive | inactive | inactive | inactive | inactive | inactive | inactive | inactive | inactive | inactive | inactive | inactive | inactive | – | – | – |
| NC(O)(C(F)(F)F)C(F)(F)F | inactive | inactive | inactive | inactive | inactive | inactive | inactive | inactive | inactive | inactive | inactive | inactive | inactive | inactive | inactive | – | inactive | – |
| CCCCCCCCn1sc(Cl)c(Cl)c1=O | – | – | – | – | – | – | – | – | – | – | – | – | – | – | – | – | – | 100 µM (active) |
| NC(=O)C(F)(F)C(F)(F)C(F)(F)C(F)(F)C(F)(F)C(F)(F)C(F)(F)F | inactive | inactive | inactive | inactive | inactive | inactive | inactive | inactive | inactive | inactive | inactive | inactive | inactive | inactive | inactive | – | inactive | – |
| CN(C(=O)C(F)(F)C(F)(F)C(F)(F)F)[Si](C)(C)C | inactive | inactive | inactive | inactive | inactive | inactive | inactive | inactive | inactive | inactive | inactive | inactive | inactive | inactive | inactive | – | – | – |
